Bioassay records deposited in PubChem by National Center for Advancing Translational Sciences (NCATS).
ELG1 DNA repair = blocks ELG1-dependent DNA repair in HEK293T cells; HEK293T ELG1-luciferase reporter, luminescence, 16 h; DNA damage induced by 5-fluorouridine; Potency, µM (series often up to 46.1 µM), inactives show top-dose activity change, negative = inhibition, hits mostly inhibitors; 330,000 compounds, 2.3% hits; AID 504467; note: % is set by controls: 0 for no effect and ±100 for the full control effect; nearly all actives have a fitted effect of over 55% in size
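Luminescence from the luciferase reporter, measured 30 min after ONE-Glo reagent at room temperature, was the read-out. Beforehand, 2,000 cells per well were exposed for 16 hr at 37 °C to 5-fluorouridine together with compound or vehicle.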
FLuc modulator = firefly luciferase modulation, counter-screen for miR-21 project. purified FLuc, Km substrates, luminescence inhibition. AID 588342. 360,000 compounds, 6.9% hits. Potency, µM (doses to about 57.5 µM), for inactives: at the highest dose activity change, negative = inhibition, usual class: inhibitors;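 note: plate controls were vehicle for no effect and reference inhibitor for full effect; nearly all actives have a fitted effect of over 55% in size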
Target sequence (P08659 whole entry, looked up): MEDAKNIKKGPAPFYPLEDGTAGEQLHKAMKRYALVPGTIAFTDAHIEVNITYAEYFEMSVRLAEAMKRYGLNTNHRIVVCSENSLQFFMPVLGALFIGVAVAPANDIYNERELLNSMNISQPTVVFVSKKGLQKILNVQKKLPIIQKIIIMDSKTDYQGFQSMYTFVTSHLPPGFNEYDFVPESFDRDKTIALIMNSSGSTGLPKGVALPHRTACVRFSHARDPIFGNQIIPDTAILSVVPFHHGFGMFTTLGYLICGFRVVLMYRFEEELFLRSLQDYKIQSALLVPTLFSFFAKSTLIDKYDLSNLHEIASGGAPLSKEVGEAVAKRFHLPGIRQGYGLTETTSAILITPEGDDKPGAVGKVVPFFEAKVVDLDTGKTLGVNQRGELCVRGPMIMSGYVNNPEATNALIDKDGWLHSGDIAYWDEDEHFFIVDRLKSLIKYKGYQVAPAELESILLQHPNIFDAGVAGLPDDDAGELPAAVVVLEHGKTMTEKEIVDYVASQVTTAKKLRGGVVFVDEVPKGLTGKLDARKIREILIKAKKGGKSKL
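Purified P. pyralis luciferase, 10 nM final, with Km-level 10 uM D-luciferin and 10 uM ATP in 50 mM Tris acetate pH 7.5, 10 mM Mg acetate, 0.01% Tween-20, 0.05% BSA; 6-point qHTS titration about 60 µM downward; luminescence read.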
Rab9 promoter act = activators of Rab9 promoter; Huh7 Rab9 promoter-luciferase reporter, luminescence, 24 h; Potency, µM (highest dose often 9.22 µM), for inactives: top-dose activation, negative = inhibition, usual class: activators; 320,000 compounds, 2.8% hits; note: % of control where 0% means no effect; nearly all actives have a fitted effect of over 60% in size
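Luminescence from Amplite-detected luciferase (10 minutes, ambient) reports Rab9 promoter activation. Before that, stable Rab9-luciferase Huh7 cells (1500/well, reduced-serum OP-MEM I plus 10% FBS) were exposed to compound for 24 hours at 37C.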
ELG1 genotox = inducers of genotoxicity in HEK293T ELG1-luciferase cells. AID 504466. Potency, µM (doses to about 46 µM), for the others: at the highest dose activity change, positive = activation, hits mostly activators. 330,000 compounds, 1.3% hits. HEK293T ELG1-luciferase reporter, luminescence, 16 h; note: % of control where 0% means no effect; nearly all actives have a fitted effect of over 60% in size
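ELG1-luciferase HEK293T cells, 2,000/well; compound pinned in; 16 hr, 37 °C, 5% CO2; ONE-Glo, 30 min RT; luminescence on CCD imager.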
NPC1 promoter act = activates the NPC1 promoter | Potency, µM (top dose mostly 9.22 µM), without a hit: top-dose activation, hits mostly activators | Huh7 NPC1 promoter luciferase reporter, 24 h | 320,000 compounds, 2.4% hits; note: % of control where 0% means no effect; nearly all actives have a fitted effect of over 60% in size
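Huh7 cells stably carrying NPC1 promoter–luciferase, plated in Opti-MEM with 10% FBS for 2 h, were exposed to compound in DMSO for 24 h at 37 °C; luciferase reagent was added for 10 min and luminescence read.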
SMN2 splice enh = increases expression of the SMN2 splice variant; 210,000 compounds, 2.8% hits; Potency, µM (doses to about 46.1 µM), inactives show top-dose activity change, positive = activation, hits mostly activators; AID 1458; HEK293 SMN2-luciferase splicing reporter, luminescence, 30-36 h; note: % of control where 0% means no effect; nearly all actives have a fitted effect of over 55% in size
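qHTS luciferase splicing reporter: luminescence rises when SMN2 exon 7 is included in transfected HEK293 cells. Compound exposure lasted 30-36 h at 37C, with 4.5 mM final sodium butyrate as control, followed by a ONE-Glo read.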
Active calls of the source: *; [ ] = remark or other dose. Hits are enriched below; roughly 9.4% of the tested compounds scored in any of these assays. Calls come from the whole dose curve; as a rule, active = well fitted curve in the direction sought with a large enough effect; inconclusive = small, poorly fitted or top-dose-only effect, or another doubt; inactive = no such curve, though single readings can be large; an effect the other way counts as inactive or inconclusive. Potency is the fitted concentration of half-maximal effect.

`Cn1ccc2cc(S(=O)(=O)N3CCCN(C(=O)Nc4ccccc4Br)CC3)ccc21` gave FLuc modulator -10%.
Screening CC(C)CN1CCc2nc(N3CCN(C)CC3)ncc2C1 returned FLuc modulator 4%.
Cc1cccc(-c2ccc3ncnc(NCc4cccc(F)c4)c3c2)c1 was read as FLuc modulator -27%, Rab9 promoter act -4% and NPC1 promoter act -3%.
For COc1ccc(N/N=C/c2c(C(=O)O)ccc3ccccc23)cc1 the results were ELG1 DNA repair inconclusive, FLuc modulator 9.5µM*, Rab9 promoter act -38%, ELG1 genotox 6% and NPC1 promoter act -38%.
Screening CC(C)(C)C1CCc2c(C(=O)NNC(=O)CCCC(=O)O)csc2C1 (stereo not given) returned ELG1 DNA repair -8%, FLuc modulator 17µM*, Rab9 promoter act -2%, ELG1 genotox 0%, NPC1 promoter act -2% and SMN2 splice enh -5%.
Screening O=C(NCc1ccc(Cl)cc1)C(=O)NCC(c1cccnc1)N1CCN(c2ccccc2)CC1 (stereo not given) returned FLuc modulator -18%.
COc1ccccc1/C=C/c1nc(C#N)c(N2CCN(c3ccccc3)CC2)o1 was read as FLuc modulator -9% and SMN2 splice enh 1%.
For O=C(c1ccc2c3n(nc2c1)-c1ccccc1CO3)N1CCCCC1 the results were ELG1 DNA repair inconclusive, FLuc modulator 3.4µM*, Rab9 promoter act 0.89µM*, ELG1 genotox inconclusive and NPC1 promoter act 0.79µM*.
Screening Cc1csc(NC(=O)c2ccco2)n1 returned ELG1 DNA repair -2%, FLuc modulator -2%, Rab9 promoter act 3%, ELG1 genotox -1%, NPC1 promoter act 1% and SMN2 splice enh -7%.
For COc1ccc(OC(=O)NCCc2ccccc2)cc1 the results were ELG1 DNA repair inconclusive, FLuc modulator 15µM*, Rab9 promoter act 3.5µM*, ELG1 genotox inconclusive and NPC1 promoter act 4µM*.
For Cc1cc2cc(CCNS(=O)(=O)c3ccc(Br)cc3)c(=O)[nH]c2cc1C the results were FLuc modulator -10% and SMN2 splice enh -5%.
Screening CCCC(=O)c1ccc(-c2ccccc2)cc1 returned ELG1 DNA repair inconclusive, FLuc modulator 17µM*, Rab9 promoter act 0%, ELG1 genotox inconclusive, NPC1 promoter act 6% and SMN2 splice enh inconclusive.
CC(=O)Nc1cccc(-c2csc(NCc3ccccc3)n2)c1 was read as ELG1 DNA repair -2%, FLuc modulator 21µM*, Rab9 promoter act -3%, ELG1 genotox 2% and NPC1 promoter act -3%.
`COc1ccccc1N1CCN(C(=O)c2ccc(Nc3nc4ccccc4n4nnnc34)cc2)CC1` gave FLuc modulator -4% and SMN2 splice enh 2%.
Screening O=C(NNc1cc(Br)c(O)c(Br)c1)c1ccccc1 returned ELG1 DNA repair 19%, FLuc modulator 21µM*, Rab9 promoter act -4%, ELG1 genotox -4%, NPC1 promoter act 4% and SMN2 splice enh -22%.
Screening Cc1sc(NC(=O)CSC2=NCCS2)nc1-c1ccccc1 returned ELG1 DNA repair inconclusive, FLuc modulator -15%, Rab9 promoter act 0%, ELG1 genotox -5%, NPC1 promoter act 1% and SMN2 splice enh -21%.
`COc1cccc(NC(=O)c2sc(NC(=O)c3ccncc3)nc2C)c1` gave ELG1 DNA repair -24%, FLuc modulator 19µM*, Rab9 promoter act 0%, ELG1 genotox -4% and NPC1 promoter act -2%.
Screening O=C(Cn1cc(SCc2ccccc2)c2ccccc21)N1CCCCCC1 returned FLuc modulator -18%.
`C/C(=C\CO)CCO` gave SMN2 splice enh 7%.
COc1ccc(CCNc2nc(-c3ccncc3)cs2)cc1OC was read as ELG1 DNA repair inconclusive, FLuc modulator 21µM*, Rab9 promoter act 0%, ELG1 genotox -4% and NPC1 promoter act 3%.
CCCC[n+]1ccn(-c2nc3ccccc3nc2[N-]S(=O)(=O)c2cccs2)c1 was read as ELG1 DNA repair 21µM*, FLuc modulator 5%, Rab9 promoter act -9%, ELG1 genotox -2% and NPC1 promoter act 1%.
Screening COc1ccc(C(=O)O/N=C(/c2ccccc2)c2ccncc2)cc1 returned ELG1 DNA repair inconclusive, FLuc modulator inconclusive, Rab9 promoter act 23%, ELG1 genotox inconclusive and NPC1 promoter act 14%.
`Cc1cc(C(=O)Nc2ccccn2)no1` gave ELG1 DNA repair inconclusive, FLuc modulator inconclusive, Rab9 promoter act inconclusive, ELG1 genotox inconclusive, NPC1 promoter act inconclusive and SMN2 splice enh 11µM*.
Screening COc1cc(OC)c(OC)cc1/C=C1\CCC(C2CCCC2)C1=O (stereo not given) returned ELG1 DNA repair 7.3µM*, FLuc modulator -13%, Rab9 promoter act 1%, ELG1 genotox -14%, NPC1 promoter act -2% and SMN2 splice enh -24%.
`COc1ccc2c(c1)CC/C(=C\C=C\c1ccccc1)C2=O` gave ELG1 DNA repair inconclusive, FLuc modulator 2.7µM*, Rab9 promoter act 8%, ELG1 genotox 9%, NPC1 promoter act 18% and SMN2 splice enh inconclusive.
Screening CN1/C(=C\C(=O)c2cccc(S(=O)(=O)N3CCCCC3)c2)C(C)(C)c2ccccc21 returned ELG1 DNA repair 18µM*, FLuc modulator 0%, Rab9 promoter act 0%, ELG1 genotox -11%, NPC1 promoter act -4% and SMN2 splice enh -40%.
For CCN(CC)c1ccc(-c2nn3c(-c4n[nH]c5c4CCC5)nnc3s2)cc1 the results were ELG1 DNA repair 1%, FLuc modulator 21µM*, Rab9 promoter act -13%, ELG1 genotox 1%, NPC1 promoter act -9% and SMN2 splice enh 4%.
